PubChem BioAssay (NCI)
About 83,000 compounds went through this panel and 20% of them were active in at least one assay; those are over-represented in the sample as a whole.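 How to read the values: 0–100, growth inhibition (40 = 60% inhibited); 0, no net growth; -100 to 0, cell death (-40 = 40% of starting cells died; -100 = all dead).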 The source made the active and inactive calls. How the source made its calls: active means growth percent below 10; inactive means the rest.

Legend:
Assay in all cases: NCI-60 one-dose screen, 48 h (100 = growth as untreated, 0 = no growth, -100 = all killed)
Details in all cases: 10 µM unless noted
NCI-H23 lung = tested on: NCI-H23 lung
NCI-H226 lung = tested on: NCI-H226 lung
NCI-H322M lung = tested on: NCI-H322M lung
HOP-62 NSCLC = tested on: HOP-62 NSCLC
NCI-H460 lung = tested on: NCI-H460 lung
HOP-92 NSCLC = tested on: HOP-92 NSCLC
NCI-H522 lung = tested on: NCI-H522 lung
A549/ATCC NSCLC = tested on: A549/ATCC NSCLC
786-0 renal = tested on: 786-0 renal
COLO 205 colon = tested on: COLO 205 colon
DU-145 prostate = tested on: DU-145 prostate
K-562 leukemia = tested on: K-562 leukemia
MDA-MB-231 breast = tested on: MDA-MB-231 breast
RXF 393 renal = tested on: RXF 393 renal
SF-268 CNS = tested on: SF-268 CNS
SF-539 CNS = tested on: SF-539 CNS
UACC-257 melanoma = tested on: UACC-257 melanoma
M14 melanoma = tested on: M14 melanoma
SF-295 CNS = tested on: SF-295 CNS
MALME-3M melanoma = tested on: MALME-3M melanoma

Measured: growth

COc1ccc(/C(=C\c2ccc3c(c2)OCO3)C(=O)Nc2nc3ccccc3s2)cc1OC
inactive: NCI-H23 lung 95.1% | NCI-H226 lung 86.9% | NCI-H322M lung 91.4% | HOP-62 NSCLC 94.2% | NCI-H460 lung 102% | HOP-92 NSCLC 91.4% | NCI-H522 lung 89.5% | A549/ATCC NSCLC 91.5% | 786-0 renal 83.7% | COLO 205 colon 110% | DU-145 prostate 105% | K-562 leukemia 83.9% | MDA-MB-231 breast 109% | RXF 393 renal 88.4% | SF-268 CNS 83.2% | SF-539 CNS 93.8% | UACC-257 melanoma 105% | M14 melanoma 92.7%

COCCNC1=C(Cl)C(=O)c2ccccc2C1=O
inactive: NCI-H23 lung 64.8% | NCI-H226 lung 95.9% | NCI-H322M lung 113% | HOP-62 NSCLC 117% | NCI-H460 lung 95.4% | HOP-92 NSCLC 137% | NCI-H522 lung 96.1% | A549/ATCC NSCLC 88.8% | 786-0 renal 114% | COLO 205 colon 110% | DU-145 prostate 53.9% | K-562 leukemia 99.8% | MDA-MB-231 breast 99.6% | RXF 393 renal 105% | SF-268 CNS 95.6% | SF-295 CNS 75.1% | SF-539 CNS 136% | UACC-257 melanoma 100% | M14 melanoma 96.9%

Cc1cc(N2CCCCC2)nc(N(CCCNc2ccnc3cc(Cl)ccc23)Cc2ccco2)n1
active: HOP-62 NSCLC 8.53% | HOP-92 NSCLC -6.02% | COLO 205 colon -35.3% | K-562 leukemia 3.78% | MALME-3M melanoma -5.59% | SF-539 CNS -36.5% | M14 melanoma -74.4%
inactive: NCI-H23 lung 21.4% | NCI-H226 lung 57.1% | NCI-H322M lung 19.6% | NCI-H460 lung 10.7% | NCI-H522 lung 49.9% | 786-0 renal 24.2% | DU-145 prostate 39% | MDA-MB-231 breast 21.8% | RXF 393 renal 19.6% | SF-268 CNS 44% | SF-295 CNS 20.3% | UACC-257 melanoma 49.4%

Cn1cc(-c2nc(-c3c[nH]c4ncccc34)cs2)c2ccccc21
inactive: NCI-H23 lung 63.4% | NCI-H226 lung 85.7% | NCI-H322M lung 52.6% | HOP-62 NSCLC 92.9% | NCI-H460 lung 35.8% | HOP-92 NSCLC 42.6% | NCI-H522 lung 84% | A549/ATCC NSCLC 90.6% | 786-0 renal 90.5% | COLO 205 colon 85.9% | DU-145 prostate 99.9% | K-562 leukemia 65.5% | MDA-MB-231 breast 42.9% | RXF 393 renal 84.3% | SF-268 CNS 99.3% | SF-295 CNS 98% | SF-539 CNS 99.9% | UACC-257 melanoma 95.5% | M14 melanoma 81.1%

Cc1ccc(Cc2cnc(NC(=O)/C=C/c3cccc(C)c3)s2)cc1
inactive: NCI-H23 lung 13.3% | NCI-H226 lung 36.8% | NCI-H322M lung 46.1% | HOP-62 NSCLC 18.5% | HOP-92 NSCLC 70.4% | NCI-H522 lung 18.6% | 786-0 renal 17.8% | DU-145 prostate 16.2% | K-562 leukemia 13.7% | MALME-3M melanoma 31.4% | SF-268 CNS 44.7% | UACC-257 melanoma 67.7%
active: NCI-H460 lung 1.93% | COLO 205 colon -4.26% | MDA-MB-231 breast 3.61% | RXF 393 renal -0.16% | SF-295 CNS -13.6% | SF-539 CNS -30.1% | M14 melanoma -12.4%

Fc1cccc(-c2[nH]nc3nc(Nc4cccnc4)sc23)c1
inactive: NCI-H23 lung 43.3% | NCI-H226 lung 70.8% | NCI-H322M lung 65.1% | HOP-62 NSCLC 55.4% | NCI-H460 lung 21.2% | HOP-92 NSCLC 86.4% | NCI-H522 lung 16% | A549/ATCC NSCLC 37.8% | 786-0 renal 53.6% | COLO 205 colon 15.7% | DU-145 prostate 29.4% | K-562 leukemia 21% | MDA-MB-231 breast 78.2% | RXF 393 renal 44.5% | SF-268 CNS 60.6% | SF-295 CNS 27.4% | SF-539 CNS 24% | UACC-257 melanoma 72.4% | M14 melanoma 45.5%

CC[C@]12C=CCN3CC[C@@]4(c5cc([C@H]6CCC(=O)N6)c(OC)cc5N(C)[C@H]4[C@@](O)(C(=O)OC)[C@@H]1OC(C)=O)[C@@H]32
inactive: NCI-H23 lung 100% [2.5 µM] | NCI-H226 lung 92.7% [2.5 µM] | NCI-H322M lung 99.8% [2.5 µM] | HOP-62 NSCLC 98.1% [2.5 µM] | NCI-H460 lung 107% [2.5 µM] | HOP-92 NSCLC 98.5% [2.5 µM] | NCI-H522 lung 93% [2.5 µM] | 786-0 renal 104% [2.5 µM] | COLO 205 colon 108% [2.5 µM] | DU-145 prostate 119% [2.5 µM] | K-562 leukemia 105% [2.5 µM] | MALME-3M melanoma 97.5% [2.5 µM] | MDA-MB-231 breast 98.7% [2.5 µM] | RXF 393 renal 113% [2.5 µM] | SF-268 CNS 116% [2.5 µM] | SF-295 CNS 100% [2.5 µM] | SF-539 CNS 92.4% [2.5 µM] | M14 melanoma 95.5% [2.5 µM]

NC1=NN=C2N(N)C(=O)c3cnn(-c4ccccc4)c3N2c2nc(-c3ccccc3)cc(-c3ccccc3)c21
inactive: NCI-H23 lung 94.1% | NCI-H226 lung 87.4% | NCI-H322M lung 103% | HOP-62 NSCLC 96.8% | NCI-H460 lung 103% | HOP-92 NSCLC 96.7% | NCI-H522 lung 74.9% | 786-0 renal 104% | COLO 205 colon 116% | DU-145 prostate 108% | K-562 leukemia 92.9% | MALME-3M melanoma 120% | MDA-MB-231 breast 89.4% | RXF 393 renal 138% | SF-268 CNS 105% | SF-295 CNS 94.6% | SF-539 CNS 103% | UACC-257 melanoma 108% | M14 melanoma 99.2%

Cc1cc(N2CCCC2)nc(N(CCNc2ccnc3cc(Cl)ccc23)Cc2ccco2)n1
inactive: NCI-H226 lung 24.9% | NCI-H322M lung 19.7% | HOP-62 NSCLC 43.3% | NCI-H460 lung 15.8% | NCI-H522 lung 49.9% | COLO 205 colon 15.9% | DU-145 prostate 50.3% | MALME-3M melanoma 28.2% | MDA-MB-231 breast 11.7% | SF-268 CNS 55.5% | SF-295 CNS 18.8% | UACC-257 melanoma 69.8%
active: NCI-H23 lung 9.57% | HOP-92 NSCLC -15% | 786-0 renal 4.55% | K-562 leukemia -1.93% | RXF 393 renal -0.497% | SF-539 CNS -10.7% | M14 melanoma -63.2%

Cc1cc(C=O)c(C)c2c1[nH]c1ccccc12
active: NCI-H226 lung -21.9%
inactive: NCI-H23 lung 98.5% | NCI-H322M lung 97.7% | HOP-62 NSCLC 103% | NCI-H460 lung 76.1% | HOP-92 NSCLC 88.7% | NCI-H522 lung 88.5% | A549/ATCC NSCLC 99.2% | 786-0 renal 100% | COLO 205 colon 110% | DU-145 prostate 107% | K-562 leukemia 97.8% | MDA-MB-231 breast 90.5% | RXF 393 renal 117% | SF-268 CNS 96.8% | SF-539 CNS 95.9% | UACC-257 melanoma 78.6% | M14 melanoma 105%

Cn1c2c(c3ccc(Cl)cc31)-n1cccc1C2=O
inactive: NCI-H23 lung 95.2% | NCI-H226 lung 99.3% | NCI-H322M lung 85.4% | HOP-62 NSCLC 107% | NCI-H460 lung 92.9% | HOP-92 NSCLC 81.8% | NCI-H522 lung 71.3% | A549/ATCC NSCLC 75.1% | 786-0 renal 80.9% | COLO 205 colon 90.4% | DU-145 prostate 88.6% | K-562 leukemia 107% | MDA-MB-231 breast 87.5% | RXF 393 renal 91.8% | SF-268 CNS 92.3% | SF-295 CNS 105% | SF-539 CNS 94.7% | UACC-257 melanoma 106% | M14 melanoma 109%

OCC(CO)(CCl)CCl
inactive: NCI-H23 lung 93.2% | NCI-H226 lung 101% | NCI-H322M lung 112% | HOP-62 NSCLC 99% | NCI-H460 lung 106% | HOP-92 NSCLC 86.4% | NCI-H522 lung 91.1% | 786-0 renal 100% | COLO 205 colon 105% | DU-145 prostate 105% | K-562 leukemia 106% | MALME-3M melanoma 101% | MDA-MB-231 breast 94.8% | RXF 393 renal 113% | SF-268 CNS 98% | SF-295 CNS 107% | SF-539 CNS 102% | UACC-257 melanoma 69.6%

O=C1CCC/C=C\C[C@H]2C=C(Cl)C(=O)/C2=C/C[C@H](CCCCC(F)(F)F)OC(=O)CCC/C=C\C[C@H]2C=C(Cl)C(=O)/C2=C/C[C@H](CCCCC(F)(F)F)O1
active: NCI-H23 lung -35.2% [7.5 µM] | NCI-H226 lung -19.3% [7.5 µM] | NCI-H322M lung -36.9% [7.5 µM] | HOP-62 NSCLC -29.9% [7.5 µM] | NCI-H460 lung -33.2% [7.5 µM] | HOP-92 NSCLC -58.4% [7.5 µM] | NCI-H522 lung -62.2% [7.5 µM] | 786-0 renal -55% [7.5 µM] | COLO 205 colon -57.2% [7.5 µM] | DU-145 prostate 0.342% [7.5 µM] | K-562 leukemia 1.45% [7.5 µM] | MALME-3M melanoma -18.2% [7.5 µM] | MDA-MB-231 breast -22.9% [7.5 µM] | RXF 393 renal -92% [7.5 µM] | SF-268 CNS 6.24% [7.5 µM] | SF-295 CNS -37.6% [7.5 µM] | SF-539 CNS -12.5% [7.5 µM] | UACC-257 melanoma -55.3% [7.5 µM] | M14 melanoma -62.1% [7.5 µM]

Cc1csc(Nc2nc(-c3cccc(Br)c3)nc(C(Cl)(Cl)Cl)n2)n1
active: NCI-H322M lung -29.9% | NCI-H460 lung 9.54% | COLO 205 colon 4.32% | DU-145 prostate -5.72%
inactive: NCI-H23 lung 85.6% | NCI-H226 lung 110% | HOP-62 NSCLC 34% | HOP-92 NSCLC 51.2% | NCI-H522 lung 97.1% | 786-0 renal 75.2% | K-562 leukemia 84% | MALME-3M melanoma 98.8% | MDA-MB-231 breast 15.5% | RXF 393 renal 20.2% | SF-268 CNS 78.1% | SF-295 CNS 20.7% | SF-539 CNS 41% | UACC-257 melanoma 60.6% | M14 melanoma 86.4%
